Compounds with a hit are over-represented: about 12% of the library has one in this group of screens.
AMA1-RON2 inh: inhibitors of Plasmodium falciparum AMA1-RON2 interaction | actives 0.2% (n = 360,000) | AID 720542 | Potency, µM (titrated, usually from 58.2 µM), actives largely listed as inhibitors | AlphaScreen AMA1-biotinylated RON2 peptide binding; also: nearly all actives have a fitted effect of over 45% in size
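AMA1 (3D7) with his tag at 25 nM final met compounds first, then biotinylated RON2 peptide at 25 nM; detection used donor plus acceptor beads, 10 µg/mL apiece, read by AlphaScreen after 30 min at room temperature.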
NS1 inh: blocks influenza NS1 protein function; Potency, µM (doses to about 46.1 µM); AID 2326; actives 0.4% (n = 270,000); calls by dose curve; also: actives are rising curves; nearly all actives have a fitted effect of over 50% in size
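Read-out: OD600 growth recovery of NS1-expressing budding yeast. Cells grown overnight at 30C in -URA glucose medium, washed, resuspended and diluted 1:100 in 2% galactose assay medium, pH 6.0. Same strain lacking NS1 served as positive control.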
Pf growth 96h: P. falciparum growth inhibition at 96 hour, primary screen for plastid delayed-death inhibitors; P. falciparum luciferase reporter growth, 96 h; Potency, µM (titrated, usually from 28.7 µM), most hits filed as inhibitors; actives 6.9% (n = 320,000)
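Compounds incubated with erythrocytes infected by luciferase-expressing P. falciparum (2% hematocrit, 0.05% parasitemia final) for 96 hours, 37 C in 5% CO2. Growth inhibition scored as decreased luciferase luminescence.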
HCV inh: HCV inhibition; AID 651820; actives 3.4% (n = 340,000); Huh7.5.1 HCVcc-Cre infection, luciferase reporter, 44 h; Potency, µM (series often up to 41.8 µM), hits mostly inhibitors
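Whole-lifecycle infectious HCVcc-Cre system; cells 1,000/well, compound then virus (~0.5 moi) added 4 h after plating, 44 h culture. Luciferase read 15 sec following 15 min substrate incubation, room temp.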
Pf growth 48h: P. falciparum growth inhibition at 48 hours (one generation); P. falciparum luciferase growth in erythrocytes, 48 h; Potency, µM (top dose mostly 28.7 µM), hits mostly inhibitors; actives 5.9% (n = 310,000); AID 504832
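Compounds are pin-transferred into medium, infected erythrocytes (2% hematocrit, 0.1% parasitemia final) are added, and plates sit one parasite generation at 37 C in 5% CO2. Detection reagent is then added and luminescence measured.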
SARS PLP yeast: SARS-CoV PLP inhibition in yeast | S. cerevisiae expressing SARS-CoV PLpro, growth rescue | Potency, µM (top dose mostly 32.9 µM), hits mostly activators | actives 0.19% (n = 330,000); calls by dose curve; also: nearly all actives have a fitted effect of over 55% in size
Numbers stand for hits; [ ] = remark or other dose. Unless noted, calls follow the shape of the dose curve; as a rule, active = well fitted curve in the direction sought with a large enough effect; inconclusive = small, poorly fitted or top-dose-only effect, or another doubt; inactive = no such curve, though single readings can be large; an effect the other way counts as inactive or inconclusive.

For COC(=O)C1=CN(c2cccc(OCc3ccccc3)c2)C(N)=C(C#N)C1c1cccc(F)c1 (centres undefined) the results were AMA1-RON2 inh inactive.
CCOC(=O)c1sc2nc3c(SCCC#N)cc(C(=O)c4cc(F)ccc4O)cn3c(=O)c2c1C was read as AMA1-RON2 inh inactive, NS1 inh inactive, Pf growth 96h 0.83µM, HCV inh inactive, Pf growth 48h 0.83µM and SARS PLP yeast inactive.
`Cc1c(C(=O)OCC(=O)N(C)CC(=O)Nc2ccc(F)cc2)oc2ccccc12` gave AMA1-RON2 inh inactive, Pf growth 96h inactive, HCV inh inconclusive, Pf growth 48h inactive and SARS PLP yeast inactive.
Screening Cc1cccc(C)c1NC(=O)CNC(=O)C(C)N(C)CC(=O)Nc1ccc(F)cc1 (centres undefined) returned AMA1-RON2 inh inactive, Pf growth 96h inactive, HCV inh inactive, Pf growth 48h inactive and SARS PLP yeast inactive.
Screening Cc1nnc(SCCOc2ccccc2)s1 returned AMA1-RON2 inh inactive, NS1 inh inactive, Pf growth 96h inactive, HCV inh inactive, Pf growth 48h inactive and SARS PLP yeast inactive.
Screening Cc1nc(NCc2ccc3c(c2)OCO3)c2nnn(Cc3ccccc3)c2n1 returned AMA1-RON2 inh inactive, NS1 inh inactive, Pf growth 96h 12µM, HCV inh inactive, Pf growth 48h inactive and SARS PLP yeast inactive.
For COc1ccc(C2C3=C(CCCC3=O)NC3=C2C(=O)c2ccccc23)cc1 (centres undefined) the results were AMA1-RON2 inh inconclusive, NS1 inh inactive, Pf growth 96h inconclusive, HCV inh inactive, Pf growth 48h inconclusive and SARS PLP yeast inactive.
COc1cc(C(=O)ON=C2C3CC4CC(C3)CC2C4)cc(OC)c1OC was read as AMA1-RON2 inh inactive, NS1 inh inactive, Pf growth 96h 1.47µM, HCV inh inactive, Pf growth 48h 1.17µM and SARS PLP yeast inactive.
CC(=O)Nc1cccc(-c2csc(C(C)(NC(C)=O)c3ccccc3)n2)c1 (centres undefined) was read as AMA1-RON2 inh inactive.
`COc1cc(C2C3=C(CC(C)(C)CC3=O)NC3=C2C(=O)c2ccccc23)ccc1O` (centres undefined) gave AMA1-RON2 inh inactive, Pf growth 96h inactive, HCV inh inconclusive, Pf growth 48h inconclusive and SARS PLP yeast inactive.
CCc1ccc(C(=O)Nc2ccc(OC)c(S(=O)(=O)N3CCOCC3)c2)cc1 was read as AMA1-RON2 inh inactive, NS1 inh inactive, Pf growth 96h inconclusive, HCV inh 8.9µM, Pf growth 48h inactive and SARS PLP yeast inactive.
N=c1oc2cc(O)ccc2cc1C(=O)Nc1ccc(Br)cc1 was read as AMA1-RON2 inh inactive, NS1 inh inactive, Pf growth 96h 0.74µM, HCV inh inconclusive, Pf growth 48h inactive and SARS PLP yeast inactive.
Screening CN1CCCCCC1C(=O)N1CCC(N2CCC(C(=O)N3CCOCC3)CC2)CC1 (centres undefined) returned AMA1-RON2 inh inactive, NS1 inh inactive, Pf growth 96h inconclusive, HCV inh inactive, Pf growth 48h inactive and SARS PLP yeast inactive.
For [Li+] the results were NS1 inh inactive.
Screening O=C1CC(c2ccccc2)c2cc(O)ccc2O1 (centres undefined) returned AMA1-RON2 inh inactive, NS1 inh inactive, Pf growth 96h 10µM, HCV inh inactive, Pf growth 48h inactive and SARS PLP yeast inactive.
For C[C@H]1CC2[C@@H]3CCC4=CC(=O)C=C[C@]4(C)[C@@]3(Cl)[C@@H](O)C[C@]2(C)[C@@]1(O)C(=O)CO (some centres undefined) the results were NS1 inh inactive.
For O=C(O)C1CCN(S(=O)(=O)c2ccc(N3CCC(O)CC3)c([N+](=O)[O-])c2)CC1 the results were AMA1-RON2 inh inactive, NS1 inh inactive, Pf growth 96h 9.28µM, HCV inh inactive, Pf growth 48h inconclusive and SARS PLP yeast inactive.
For CC(C)(C)OC(=O)C[C@H]1C/C=C\C[C@@H](CC(=O)NCCO)C(=O)NC[C@@H](c2ccccc2)OC1=O the results were AMA1-RON2 inh inactive, HCV inh inactive and SARS PLP yeast inactive.
`Cc1cc(Oc2cc(N)cc([N+](=O)[O-])c2)ccc1Cl` gave AMA1-RON2 inh inactive, NS1 inh inactive, Pf growth 96h 8.3µM, HCV inh inactive, Pf growth 48h inactive and SARS PLP yeast inactive.
O=c1c2cc(NC(=S)N3CCC(N4CCCCC4)CC3)ccc2nc2n1CCCCC2 was read as AMA1-RON2 inh inactive, Pf growth 96h inactive, HCV inh inactive, Pf growth 48h inactive and SARS PLP yeast inactive.
Screening O=C(c1cc(-c2ccccc2)nc2ccccc12)N1CCN(c2ccccc2O)CC1 returned AMA1-RON2 inh inactive, NS1 inh inactive, Pf growth 96h 9.3µM, HCV inh inconclusive, Pf growth 48h 15µM and SARS PLP yeast inactive.
`O=C(Nc1cc(=O)c2ccccc2o1)N1CCCCC1` gave AMA1-RON2 inh inactive, NS1 inh inactive, Pf growth 96h 5.2µM, HCV inh inactive, Pf growth 48h 4.7µM and SARS PLP yeast inactive.
For O=C(COc1ccc(Br)cc1)N1CCN(S(=O)(=O)/C=C/c2ccccc2)CC1 the results were AMA1-RON2 inh inactive, NS1 inh inactive, Pf growth 96h 11.7µM, HCV inh inconclusive, Pf growth 48h inconclusive and SARS PLP yeast inactive.
CCOC(=O)c1cc(-c2ccccc2)n(CCC(=O)N2CCN(c3ccccn3)CC2)c1C was read as AMA1-RON2 inh inactive, NS1 inh inactive, Pf growth 96h 13µM, HCV inh inactive, Pf growth 48h inconclusive and SARS PLP yeast inactive.
Screening COc1cc(OC)cc(C(=O)NNC(=O)CCNS(=O)(=O)c2ccc(Br)cc2)c1 returned AMA1-RON2 inh inactive, HCV inh inactive and SARS PLP yeast inactive.
Cn1c(CS(=O)Cc2c(Cl)cccc2Cl)nnc1SCc1c(Cl)cccc1Cl (centres undefined) was read as AMA1-RON2 inh inactive, NS1 inh inactive, Pf growth 96h 4.7µM, HCV inh inactive, Pf growth 48h inconclusive and SARS PLP yeast inactive.
COc1ccc(/C=N/Nc2cc(C)nc(N)n2)cc1 was read as AMA1-RON2 inh inactive, NS1 inh inactive, Pf growth 96h inactive, HCV inh inactive, Pf growth 48h 9.28µM and SARS PLP yeast inactive.
C#CCNC(=O)C1=C[C@@H](c2cn(C(C)=O)c3ccccc23)C[C@@H](OCc2ccc(CO)cc2)O1 was read as AMA1-RON2 inh inactive, NS1 inh inactive, Pf growth 96h 6.6µM, HCV inh inactive, Pf growth 48h 8.3µM and SARS PLP yeast inactive.
Cc1ccc(CNC(=O)COc2ccccc2-c2ccccc2)cc1 was read as AMA1-RON2 inh inactive[2.32 µM], NS1 inh inactive, Pf growth 96h 10µM, HCV inh inactive, Pf growth 48h inactive and SARS PLP yeast inactive.

From PubChem
